Reference: PubChem BioAssay AID651 (University of Pittsburgh Molecular Library Screening Center, 2007)
Out of some 1,000 compounds screened, about 390 (39%) were called active. Not shown: some 8% with an inconclusive outcome. Cut-off read from the data, not from the text of the source: active = inhibition above about 48%; inconclusive = no clear call, values can overlap the other calls; inactive = below that. A selection follows.

Each compound was assayed against Gag-Pol polyprotein (Human immunodeficiency virus type 1 group M subtype B (isolate HXB2)) (UniProt P04585) (assay: HIV-1 RT RNase H inhibitors, retest, confirmation, biochemical (AID 651)). Details: Recombinant RT RNase H, fluorescent RNA/DNA duplex cleavage; at 10 µM; hits give high values.
For `Cc1ccnc(-n2sc3ccccc3c2=O)n1`, the inhibition was 60% (active). For `COC(=O)N(c1ccc(OC)cc1)P1(=S)OCCC(C)O1` (stereo not given), the inhibition was 57.7% (active). In the case of `CCN(CC)c1ccc2oc(=O)c(C)nc2c1`, the inhibition is reported as 0.308% (inactive). In the case of `Cc1ccnc(N2CCCC(C(=O)Nc3cc(F)ccc3C)C2)n1` (stereo not given), the inhibition is reported as 9.38% (inactive). For `COc1ccc(N2C(=O)CN=C2Nc2cccc(C)c2C)cc1OC`, the inhibition was 42.9% (inactive). With `CCc1c(C)[nH]c(=S)c(C#N)c1C` the inhibition was -2.67% (inactive). In the case of `c1ccc(CSc2nnc(-c3ccco3)c(-c3ccco3)n2)cc1`, the inhibition is reported as 42.2% (inactive). In the case of `COc1cccc(-c2nnc(NC(=O)c3ccc(S(=O)(=O)N(CC(C)C)CC(C)C)cc3)o2)c1`, the inhibition is reported as 74.9% (active). For `CC1CCc2c(sc(NC(=O)c3ccc(Cn4cc(Br)cn4)o3)c2C(N)=O)C1` (stereo not given), the inhibition was 59.9% (active). For `COC(=O)C1=C(C)NC2=C(C(=O)c3ccccc32)C1c1ccc(-c2ccc(C(=O)O)cc2)o1` (stereo not given), the inhibition was 5.29% (inactive). `CCOc1ccc2[nH]c(=O)c(CN(CCCO)C(C)=O)cc2c1` was tested, and the inhibition was 15.8% (inactive). For `CCCCCn1c(SCCC(C)C)nc2c1c(=O)[nH]c(=O)n2C`, the inhibition was 17.3% (inactive). With `COc1ccc(Cc2nnc(NC(=O)Cc3cccs3)s2)cc1` the inhibition was 22.2% (inactive). `CCOC(=O)N1CCN(CC(=O)c2ccc3c(c2)CCN3)CC1` was tested, and the inhibition was 15.5% (inactive). For `COc1ccc(CCn2c(=N)c(C(=O)NCc3ccco3)cc3c(=O)n4cccc(C)c4nc32)cc1`, the inhibition was 1.96% (inactive). In the case of `Cc1csc(NC(=O)NC2(C(F)(F)F)Oc3ccccc3O2)n1`, the inhibition is reported as 33.8% (inactive). With `Cc1ccc2cccc(O)c2[n+]1[O-]` the inhibition was 43.9% (inactive). `CCc1nnc(NC(=O)CSc2nnc(COc3ccc(C#N)cc3)n2-c2ccccc2)s1` was tested, and the inhibition was 19.2% (inactive). For `O=C(Nc1cc(N2CCOCC2)ncn1)NC1(C(F)(F)F)Oc2ccc(Cl)cc2O1` (stereo not given), the inhibition was -8.24% (inactive). For `CC(C)C1N=C2c3ccccc3N=C(SCC(=O)c3ccc(O)c(O)c3)N2C1=O` (stereo not given), the inhibition was 64.7% (active). For `CN(c1ccccc1)c1ccc(/C=c2\s/c(=C(/C#N)C(=O)C(C)(C)C)n(Cc3ccco3)c2=O)cc1`, the inhibition was 50.5% (active). For `CCC(C)(C)NC(=O)C(c1cccn1C)N(Cc1ccc(C)cc1)C(=O)Cn1nnc2ccccc21` (stereo not given), the inhibition was -5.01% (inactive). With `CC(C)CNC(=O)C1CCCN(S(=O)(=O)c2ccc(-n3cnnn3)cc2)C1` (stereo not given) the inhibition was 40.6% (inactive). In the case of `Cc1cccc(-n2c(N)c(C(=O)N3CCN(C)CC3)sc2=S)c1`, the inhibition is reported as 67% (active). `COC(=O)Nc1nc2ccc(Sc3ccccc3)cc2[nH]1` was tested, and the inhibition was 33.9% (inactive). `Cc1ccc2c(c1)sc1ncc(NC(=O)c3ccccc3)c(=O)n12` was tested, and the inhibition was 46.4% (inactive). `CCCc1nc2ccccc2c(=O)n1/N=C/c1ccc(O)c(O)c1` was tested, and the inhibition was 74.1% (active). In the case of `CCC1=[N+]([O-])C(C)(/C(C)=N\O)N(O)C1(C)C` (stereo not given), the inhibition is reported as 32% (inactive). For `Cc1ccc(-n2nc(-c3ccco3)cc2C(=O)NCc2cccnc2)cc1`, the inhibition was -3.12% (inactive). `CCOC(=O)c1sc(=S)n2c1[nH]c(=O)c1ccc(C(=O)OC)cc12` was tested, and the inhibition was 73.8% (active). In the case of `NC(=O)Cn1c(=O)oc2ccccc21`, the inhibition is reported as 35.5% (inactive). In the case of `Fc1ccc(-c2ccc(-c3nn4c(-c5ccco5)nnc4s3)o2)cc1`, the inhibition is reported as 48.4% (active). In the case of `Fc1ccc(-c2nnc3sc(-c4ccc5c(c4)OCO5)nn23)cc1`, the inhibition is reported as 94.9% (active). With `CCCc1nnc(NC(=O)CN2C(=O)c3ccccc3S2(=O)=O)s1` the inhibition was 60.4% (active). In the case of `Cc1ccc(-n2c(N)c(C(=O)N3CCOCC3)sc2=S)c(C)c1`, the inhibition is reported as -4.07% (inactive). For `COc1ccc(OC)c(Nc2nc(-c3ccc(O)c(O)c3)cs2)c1`, the inhibition was 77.2% (active). With `Cc1noc(C)c1CSc1nc2cc(S(=O)(=O)N3CCOCC3)ccc2o1` the inhibition was 61% (active). With `Cc1nc(C)c(C(=O)Nc2cccc(C)c2C)o1` the inhibition was 14.1% (inactive). `COc1cc(C(=O)Nc2oc(-c3ccccc3)c(-c3ccccc3)c2C#N)cc(OC)c1OC` was tested, and the inhibition was 53.6% (active). With `O=C(NCc1ccccn1)c1ccc2nc(-c3ccco3)c(-c3ccco3)nc2c1` the inhibition was 2.46% (inactive). For `O=C(Nc1nc(-c2ccncc2)cs1)C1COc2ccccc2O1` (stereo not given), the inhibition was 69.2% (active). For `CCC(C)Sc1nc2c(c(=O)[nH]c(=O)n2C)n1CC(O)COc1cccc2ccccc12` (stereo not given), the inhibition was 68.7% (active). With `CCN(CC)S(=O)(=O)c1ccc2nc(COC(=O)c3n[nH]c4ccccc34)[nH]c2c1` the inhibition was 29.7% (inactive). For `CCCCOC(=O)CNc1nnc(SCC(=O)OCC)[nH]c1=O`, the inhibition was 43.7% (inactive). In the case of `CCCC(=O)N1CCc2[nH]c3ccccc3c2C1`, the inhibition is reported as -2.83% (inactive). With `c1ccc(Cc2nn3c(Cn4cnc5ccccc54)nnc3s2)cc1` the inhibition was 59.7% (active). In the case of `Nc1ccc(-c2nnc(-c3ccc(-c4ccccc4)cc3)o2)cc1`, the inhibition is reported as 63.3% (active). With `Clc1ccccc1CSc1nnc(-c2ccco2)c(-c2ccco2)n1` the inhibition was 18.5% (inactive). With `COc1ccc(Nc2oc(-c3ccccc3Cl)nc2C#N)cc1` the inhibition was 3.03% (inactive). In the case of `Cc1cc(C(F)(F)F)nn1-c1nc(-c2ccco2)cc(C(F)(F)F)n1`, the inhibition is reported as 38% (inactive).
